# Data reported in the supplement of paper PMC10849652.
# About 7,900 targets were measured; listed, in parts, are those with a hit and a random draw of the rest. About 0.6% of all pairs of compound and target were hits. Values without a mark were called inactive.
# How the values were obtained:
# Assay in all cases: log2 fold change, soluble protein after heating vs DMSO (PISA); higher = thermal stabilisation; K562 cells, 10 uM, 30 min; active = over 0.2 and 3.5 SD of the protein, either way, in both replicates (recomputed)
# IRAK-1-4 Inhibitor I = compound: C1COCCN1CCN2C3=CC=CC=C3N=C2NC(=O)C4=CC(=CC=C4)[N+](=O)[O-] [IRAK-1-4 Inhibitor I]
# Summary of the method: (§1)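 K562 cells at 2×10^6 cells/mL were treated for 30 min with 10 μM compound, and aliquots were heated for 3 min over 48°C-58°C before pooling. Extraction used PBS with 0.5% NP-40 at 4°C, and soluble protein was the supernatant after 21,000xg for 90 min, measured by TMTpro 16plex LC-MS/MS with channel sums equalised. Thermal stability values, relative to control samples and from duplicates, are log2 fold changes.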
# ibrutinib = compound: C=CC(=O)N1CCC[C@@H](n2nc(-c3ccc(Oc4ccccc4)cc3)c3c(N)ncnc32)C1 [ibrutinib]
# Summary of the method: as §1
# [1] = compound: CC(=O)c1cnc2ccc(-c3cc(Cl)c(O)c(Cl)c3)nc2c1N[C@H]1CC[C@H](CN(C)C)CC1
# Summary of the method: as §1
# ralimetinib = compound: CC(C)(C)Cn1c(N)nc2ccc(-c3[nH]c(C(C)(C)C)nc3-c3ccc(F)cc3)nc21 [ralimetinib]
# Summary of the method: as §1
# [2] = compound: CC(C)(O)CC(=O)NCCn1ccc2ncnc(Nc3ccc(Oc4cccc(C(F)(F)F)c4)c(Cl)c3)c21
# Summary of the method: as §1
# [3] = compound: CC(C)C1=C2N=C(C=C(N2N=C1)NCC3=CC=CC=C3)NCCCCCCN
# Summary of the method: as §1
# [4] = compound: CC(C)C[C@@H](C=O)NC(=O)[C@H](CC(C)C)NC(=O)[C@H](CC(C)C)NC(=O)OCc1ccccc1
# Summary of the method: as §1
# pinometostat = compound: CC(C)N(C[C@H]1O[C@@H](n2cnc3c(N)ncnc32)[C@H](O)[C@@H]1O)[C@H]1C[C@@H](CCc2nc3cc(C(C)(C)C)ccc3[nH]2)C1 [pinometostat]
# Summary of the method: as §1
# [5] = compound: CC1=C(C(CC(=O)N1)C2=CC=C(C=C2)C(F)(F)F)C(=O)NC3=C(C=C4C(=C3)C=NN4)F
# Summary of the method: as §1
# [6] = compound: CC1=C(C2=C(C=C1)C(=O)C3=CC=CC=C3N2CCCN)C
# Summary of the method: as §1
# [7] = compound: CC1=C(C=C(C=C1)NC(=O)C2=CC(=CC=C2)C(C)(C)C#N)NC3=CC4=C(C=C3)N=CN(C4=O)C
# Summary of the method: as §1
# [8] = compound: CC1=C(C=C(C=C1)NC(=O)C2=CC(=CC=C2)N(C)C)NC(=O)C3=CC=C(C=C3)O
# Summary of the method: as §1
# [9] = compound: CC1=CC=C(C=C1)SC2=C3C=C(SC3=CN=C2)C(=O)N
# Summary of the method: as §1
# [10] = compound: CC1=NC(=CC=C1)C2=C(N=C(N2)C(C)(C)C)C3=CC4=NC=CN=C4C=C3
# Summary of the method: as §1
# Nexturastat A = compound: CCCCN(Cc1ccc(C(=O)NO)cc1)C(=O)Nc1ccccc1 [Nexturastat A]
# Summary of the method: as §1
# vemurafenib = compound: CCCS(=O)(=O)Nc1ccc(F)c(C(=O)c2c[nH]c3ncc(-c4ccc(Cl)cc4)cc23)c1F [vemurafenib]
# Summary of the method: as §1
# [11] = compound: CCCS(=O)(=O)Nc1ccc(F)c(C(=O)c2c[nH]c3ncc(Cl)cc23)c1F
# Summary of the method: as §1
# [12] = compound: CCCc1cc(C)[nH]c(=O)c1CNC(=O)c1cc(-c2ccnc(N3CCN(C)CC3)c2)cc2c1cnn2C(C)C
# Summary of the method: as §1
# givinostat = compound: CCN(CC)Cc1ccc2cc(COC(=O)Nc3ccc(C(=O)NO)cc3)ccc2c1 [givinostat]
# Summary of the method: as §1
# barasertib = compound: CCN(CCCOc1ccc2c(Nc3cc(CC(=O)Nc4cccc(F)c4)[nH]n3)ncnc2c1)CCOP(=O)(O)O [barasertib]
# Summary of the method: as §1
# UniProt P18065, sequence (P18065 whole entry, looked up): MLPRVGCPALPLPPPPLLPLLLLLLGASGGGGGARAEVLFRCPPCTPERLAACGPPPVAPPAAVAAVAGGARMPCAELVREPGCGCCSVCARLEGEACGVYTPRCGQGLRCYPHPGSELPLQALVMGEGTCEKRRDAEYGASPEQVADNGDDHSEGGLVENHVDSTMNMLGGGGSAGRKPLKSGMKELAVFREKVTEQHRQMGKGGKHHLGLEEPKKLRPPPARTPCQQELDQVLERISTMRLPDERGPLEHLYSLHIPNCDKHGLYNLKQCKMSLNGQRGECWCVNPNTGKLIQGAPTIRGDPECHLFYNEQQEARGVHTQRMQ
# UniProt Q9UI26, sequence (Q9UI26 whole entry, looked up): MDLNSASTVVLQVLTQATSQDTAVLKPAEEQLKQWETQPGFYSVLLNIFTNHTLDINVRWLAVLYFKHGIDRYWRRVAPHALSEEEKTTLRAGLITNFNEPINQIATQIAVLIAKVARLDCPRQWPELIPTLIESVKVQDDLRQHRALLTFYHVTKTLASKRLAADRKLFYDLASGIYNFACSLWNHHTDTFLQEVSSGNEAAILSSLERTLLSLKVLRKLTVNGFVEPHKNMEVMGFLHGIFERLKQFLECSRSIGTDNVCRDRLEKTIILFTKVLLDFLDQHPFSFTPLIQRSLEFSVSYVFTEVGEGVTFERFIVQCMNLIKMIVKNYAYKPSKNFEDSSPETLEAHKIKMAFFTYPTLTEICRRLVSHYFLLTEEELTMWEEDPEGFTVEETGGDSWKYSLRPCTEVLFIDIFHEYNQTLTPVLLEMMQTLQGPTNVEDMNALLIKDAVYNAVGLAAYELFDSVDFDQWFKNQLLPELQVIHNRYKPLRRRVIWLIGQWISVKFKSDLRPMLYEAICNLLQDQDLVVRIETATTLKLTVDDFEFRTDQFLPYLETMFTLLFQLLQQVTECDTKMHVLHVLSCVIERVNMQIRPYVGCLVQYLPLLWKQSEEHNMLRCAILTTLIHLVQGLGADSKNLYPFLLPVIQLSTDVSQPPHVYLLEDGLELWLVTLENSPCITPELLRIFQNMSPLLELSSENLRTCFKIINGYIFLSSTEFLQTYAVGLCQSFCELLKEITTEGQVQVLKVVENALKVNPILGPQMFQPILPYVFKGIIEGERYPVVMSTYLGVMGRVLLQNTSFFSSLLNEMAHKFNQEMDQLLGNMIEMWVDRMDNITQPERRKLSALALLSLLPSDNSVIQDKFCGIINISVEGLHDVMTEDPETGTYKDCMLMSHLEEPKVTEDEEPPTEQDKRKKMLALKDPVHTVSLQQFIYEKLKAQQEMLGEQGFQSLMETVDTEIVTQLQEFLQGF
# UniProt Q16539, sequence (Q16539 whole entry, looked up): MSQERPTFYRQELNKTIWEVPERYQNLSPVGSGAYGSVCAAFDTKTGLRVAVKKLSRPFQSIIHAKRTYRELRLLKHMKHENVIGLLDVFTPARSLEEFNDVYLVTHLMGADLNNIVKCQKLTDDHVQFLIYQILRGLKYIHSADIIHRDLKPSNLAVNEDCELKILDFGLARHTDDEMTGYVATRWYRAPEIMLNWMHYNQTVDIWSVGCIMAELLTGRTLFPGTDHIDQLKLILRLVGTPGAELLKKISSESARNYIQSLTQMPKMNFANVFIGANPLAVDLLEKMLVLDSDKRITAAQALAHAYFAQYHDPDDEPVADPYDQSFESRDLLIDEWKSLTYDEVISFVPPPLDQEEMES
# UniProt O14733, sequence (O14733 whole entry, looked up): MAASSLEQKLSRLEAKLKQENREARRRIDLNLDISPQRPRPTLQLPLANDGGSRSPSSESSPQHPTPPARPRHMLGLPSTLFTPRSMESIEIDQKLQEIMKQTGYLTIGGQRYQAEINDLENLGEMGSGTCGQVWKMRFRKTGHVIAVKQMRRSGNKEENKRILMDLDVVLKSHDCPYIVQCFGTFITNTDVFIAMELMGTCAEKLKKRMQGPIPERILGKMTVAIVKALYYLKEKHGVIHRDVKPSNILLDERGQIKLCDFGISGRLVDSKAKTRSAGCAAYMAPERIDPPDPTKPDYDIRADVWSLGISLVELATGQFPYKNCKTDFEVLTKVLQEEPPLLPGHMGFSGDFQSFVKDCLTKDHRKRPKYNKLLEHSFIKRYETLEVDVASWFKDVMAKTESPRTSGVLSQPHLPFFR
# UniProt P27816, sequence (P27816 whole entry, looked up): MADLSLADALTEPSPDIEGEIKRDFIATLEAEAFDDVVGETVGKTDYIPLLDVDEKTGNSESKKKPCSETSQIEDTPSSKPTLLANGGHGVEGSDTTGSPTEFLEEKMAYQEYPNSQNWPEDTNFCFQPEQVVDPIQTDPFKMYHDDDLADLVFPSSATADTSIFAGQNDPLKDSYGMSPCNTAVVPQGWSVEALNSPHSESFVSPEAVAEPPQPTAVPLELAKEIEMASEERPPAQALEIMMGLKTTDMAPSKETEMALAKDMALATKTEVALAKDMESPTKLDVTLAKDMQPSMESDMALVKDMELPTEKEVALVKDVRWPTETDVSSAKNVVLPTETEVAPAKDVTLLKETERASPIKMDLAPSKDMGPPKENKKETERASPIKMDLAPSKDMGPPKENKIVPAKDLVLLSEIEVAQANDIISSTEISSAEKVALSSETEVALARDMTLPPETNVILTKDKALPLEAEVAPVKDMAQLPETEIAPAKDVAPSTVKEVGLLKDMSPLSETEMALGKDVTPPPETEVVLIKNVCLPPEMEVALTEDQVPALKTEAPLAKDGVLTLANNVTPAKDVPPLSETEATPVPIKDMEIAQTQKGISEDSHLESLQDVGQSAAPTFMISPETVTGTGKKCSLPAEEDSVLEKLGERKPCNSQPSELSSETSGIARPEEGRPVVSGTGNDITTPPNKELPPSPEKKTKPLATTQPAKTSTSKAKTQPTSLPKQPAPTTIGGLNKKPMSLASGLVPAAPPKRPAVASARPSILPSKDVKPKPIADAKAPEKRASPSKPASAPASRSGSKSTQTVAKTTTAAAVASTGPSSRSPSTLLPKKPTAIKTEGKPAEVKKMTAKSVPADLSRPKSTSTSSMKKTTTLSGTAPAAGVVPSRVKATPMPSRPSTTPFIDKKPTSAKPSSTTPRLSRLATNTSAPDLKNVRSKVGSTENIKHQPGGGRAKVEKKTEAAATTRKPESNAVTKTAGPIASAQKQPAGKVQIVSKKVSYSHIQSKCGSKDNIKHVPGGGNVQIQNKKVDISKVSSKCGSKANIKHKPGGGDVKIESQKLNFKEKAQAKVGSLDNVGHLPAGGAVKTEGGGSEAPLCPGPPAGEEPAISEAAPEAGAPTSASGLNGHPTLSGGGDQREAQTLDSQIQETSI
# UniProt Q14624, sequence (Q14624 whole entry, looked up): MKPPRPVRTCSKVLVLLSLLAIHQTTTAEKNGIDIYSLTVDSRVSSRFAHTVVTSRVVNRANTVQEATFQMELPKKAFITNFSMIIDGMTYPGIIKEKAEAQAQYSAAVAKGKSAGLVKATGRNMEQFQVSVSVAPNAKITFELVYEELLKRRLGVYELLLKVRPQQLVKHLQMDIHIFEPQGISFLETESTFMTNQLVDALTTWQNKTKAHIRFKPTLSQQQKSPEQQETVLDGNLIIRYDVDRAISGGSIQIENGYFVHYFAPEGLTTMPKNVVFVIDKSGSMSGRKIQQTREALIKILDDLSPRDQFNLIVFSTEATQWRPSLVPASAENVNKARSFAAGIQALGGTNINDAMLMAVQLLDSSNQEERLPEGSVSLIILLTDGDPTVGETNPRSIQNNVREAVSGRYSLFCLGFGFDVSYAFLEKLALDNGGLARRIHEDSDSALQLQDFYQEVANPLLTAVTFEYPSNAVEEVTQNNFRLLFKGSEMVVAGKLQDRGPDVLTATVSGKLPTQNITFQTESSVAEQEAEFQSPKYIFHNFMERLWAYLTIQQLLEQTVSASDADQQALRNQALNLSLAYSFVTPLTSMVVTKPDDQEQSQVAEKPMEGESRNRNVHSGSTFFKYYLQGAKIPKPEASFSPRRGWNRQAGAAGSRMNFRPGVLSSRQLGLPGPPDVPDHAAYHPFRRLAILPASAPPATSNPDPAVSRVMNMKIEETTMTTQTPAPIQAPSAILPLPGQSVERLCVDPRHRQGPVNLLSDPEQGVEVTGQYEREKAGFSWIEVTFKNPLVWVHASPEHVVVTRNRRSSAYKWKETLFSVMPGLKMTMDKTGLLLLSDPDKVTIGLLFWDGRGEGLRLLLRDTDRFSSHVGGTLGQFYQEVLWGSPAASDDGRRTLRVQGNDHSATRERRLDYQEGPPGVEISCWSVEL
# UniProt Q14974, sequence (Q14974 whole entry, looked up): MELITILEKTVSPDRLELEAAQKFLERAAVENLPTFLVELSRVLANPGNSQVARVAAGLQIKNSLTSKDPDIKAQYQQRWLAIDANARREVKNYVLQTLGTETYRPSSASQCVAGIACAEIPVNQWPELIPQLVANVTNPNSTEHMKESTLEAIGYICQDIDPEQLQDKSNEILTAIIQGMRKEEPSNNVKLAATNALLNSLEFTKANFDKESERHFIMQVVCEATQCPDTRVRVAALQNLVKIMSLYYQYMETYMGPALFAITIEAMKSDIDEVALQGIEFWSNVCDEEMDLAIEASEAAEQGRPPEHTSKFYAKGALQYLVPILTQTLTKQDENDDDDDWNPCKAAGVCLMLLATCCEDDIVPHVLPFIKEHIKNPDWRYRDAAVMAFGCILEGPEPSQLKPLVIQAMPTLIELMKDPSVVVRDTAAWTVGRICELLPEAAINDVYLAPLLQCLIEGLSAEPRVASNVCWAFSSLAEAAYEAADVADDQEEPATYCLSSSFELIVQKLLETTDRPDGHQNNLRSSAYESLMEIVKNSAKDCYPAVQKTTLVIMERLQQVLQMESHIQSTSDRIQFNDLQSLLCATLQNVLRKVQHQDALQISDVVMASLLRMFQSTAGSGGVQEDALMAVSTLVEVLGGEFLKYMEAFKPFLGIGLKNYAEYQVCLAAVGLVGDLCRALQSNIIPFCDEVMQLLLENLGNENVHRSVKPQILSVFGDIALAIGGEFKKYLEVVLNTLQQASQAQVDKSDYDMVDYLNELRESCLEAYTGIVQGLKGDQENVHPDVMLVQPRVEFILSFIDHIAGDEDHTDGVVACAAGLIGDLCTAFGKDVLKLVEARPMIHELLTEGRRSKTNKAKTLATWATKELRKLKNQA
Target,log2 fold change (IRAK-1-4 Inhibitor I),log2 fold change (ibrutinib),log2 fold change [1],log2 fold change (ralimetinib),log2 fold change [2],log2 fold change [3],log2 fold change [4],log2 fold change (pinometostat),log2 fold change [5],log2 fold change [6],log2 fold change [7],log2 fold change [8],log2 fold change [9],log2 fold change [10],log2 fold change (Nexturastat A),log2 fold change (vemurafenib),log2 fold change [11],log2 fold change [12],log2 fold change (givinostat),log2 fold change (barasertib)
MAP4 (UniProt P27816),0.003,0,0.012,0.025,0.012,0.076,0.019,0.001,0.006,0.08,-0.006,0.007,-0.018,-0.01,0.003,-0.018,-0.007,0.002,-0.004,-0.046
MDC1 (UniProt Q14676),-0.012,-0.013,-0.013,0.062,0.122,-0.321,0.176,0.133,0.001,0.11,-0.019,-0.037,-0.013,-0.076,0.048,-0.037,-0.008,0.074,0.055,-0.074
KPNB1 (UniProt Q14974),-0.079,-0.041,0.033,0.042,-0.036,-0.355 (active),0.035,0.113,0.012,-0.038,0.049,-0.041,0,-0.015,0.119,0.07,0.076,0.052,0.085,0.02
MICOS13 (UniProt Q5XKP0),0.087,-0.012,-0.022,-0.077,-0.193,-0.146,0.006,-0.023,-0.009,-0.008,0.041,-0.06,0.056,0.065,-0.065,0.018,0.077,-0.069,0.027,0.034
IPO11 isoform 2 (UniProt Q9UI26),0.011,-0.014,0.039,-0.016,-0.095,0.018,-0.039,-0.035,0.002,-0.018,0.028,0.004,0.024,0.047,-0.002,0.052,0.082,-0.031,-0.031,0.014
MAP2K7 isoform 4 (UniProt O14733),0.013,-0.301 (active),0.175,-0.043,-0.013,-0.025,0.051,0.022,0.033,0.032,-0.068,0.003,-0.008,0.009,-0.031,-0.01,0.009,-0.026,-0.019,0.016
ME2 (UniProt P23368),0.009,-0.039,0.213,-0.003,0.036,0.152,0.025,-0.021,-0.048,-0.042,-0.01,-0.057,-0.044,-0.017,0.015,0.011,0.002,0.022,0.027,0.018
KDM5D isoform 3 (UniProt Q9BY66),-0.042,-0.222,-0.05,-0.083,-0.155,0.036,0.114,-0.047,0.043,-0.103,-0.132,-0.144,0.036,0.039,-0.08,0.003,0.128,-0.004,0.014,0.108
ITIH4 (UniProt Q14624),0.043,0.147,0.041,-0.044,0.17,0.045,-0.113,-0.117,0.251,-0.148,-0.14,0.166,0.135,0.214,0.014,0.224,0.012,-0.211,-0.005,0.014
MAPK14 isoform 2 (UniProt Q16539),-0.011,0.001,1.01 (active),1.48 (active),-0.096,-0.218,-0.089,-0.141,-0.152,-0.013,1.9 (active),0.649,0.024,0.036,0.064,0.095,0.219,0.026,0.107,-0.005
IGFBP2 (UniProt P18065),0.196,0.09,0.166,-0.115,-0.063,-0.137,0.008,-0.192,0.254,-0.159,-0.154,0.173,0.201,0.349,0.106,0.262,-0.003,-0.409,0.056,0.012
KTN1 (UniProt Q86UP2),-0.066,-0.029,0.065,0.098,0,-0.343 (active),0.072,0.102,-0.019,0.071,-0.071,-0.051,0.014,-0.002,0.141,0.012,0.027,0.034,0.022,0.033
